Reference: PubChem BioAssay
Active and inactive are the calls of the source.

What was measured:
[1] = binders of probe aFSTL3 on microarray, primary screen, stem cell growth factor project, biochemical, small-molecule microarray, fluorescence 635/667 (AID 1064); details: higher = more signal;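 further: measures binding of the biotinylated anti-FSTL3 antibody to printed compounds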
[2] = binders from COS7 lysate, DM2A8 probe, primary screen, torsin A project, cell lysate, small-molecule microarray, fluorescence 635/667 (AID 1065); details: higher = more signal, COS7 lysate expressing mutant human TOR1A
[3] = binders of probe aFGF2 on microarray, primary screen, stem cell growth factor project, biochemical, small-molecule microarray, fluorescence 635/667 (AID 1067); details: higher = more signal;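 further: measures binding of biotinylated aFGF2 protein to printed compounds on slides; z-score merges feature fluorescence and signal-to-noise across triplicate slides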
[4] = binders of probe aFGF10 on microarray, primary screen, stem cell growth factor project, biochemical, small-molecule microarray, fluorescence 635/667 (AID 1071); details: higher = more signal;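 further: score merges 667 nm spot intensity and signal to noise from triplicate slides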
[5] = molecular target: Neurogenic locus notch homolog protein 2 (Homo sapiens) (UniProt Q04721); experiment: Notch2 binders on small-molecule microarrays, primary screen, biochemical, small-molecule microarray, 635 nm fluorescence, stem cell growth factors (AID 1073); details: Notch2 binding, higher = more signal
[6] = molecular target: Pro-neuregulin-1, membrane-bound isoform (Homo sapiens) (UniProt Q02297); experiment: NRG1 binders on small-molecule microarrays, primary screen, psychiatric disease protein project, biochemical, small-molecule microarray, fluorescence 635/667 (AID 1075); details: NRG1 binding, 635 nm fluorescence, higher = more signal;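 further: score combines 667 nm spot fluorescence with signal to noise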
[7] = tested on: Neuregulin-1 EGF-like domain; experiment: binders of neuregulin-1 EGF-like domain, primary screen, biochemical, small-molecule microarray, 635 nm fluorescence (AID 1081); details: small-molecule microarray binding, higher = more signal;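 further: binding of the protein to compounds printed on small-molecule microarray slides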
[8] = FRG1 promoter luciferase signal modulators, primary screen, FRG1 inhibition for FSHD, cell-based, C2C12 myotubes, firefly/Renilla luciferase, luminescence (AID 1084); details: higher = more signal, called active from +8 up or from −8 down
[9] = binders of probe aFST on microarray, primary screen, stem cell growth factor project, biochemical, small-molecule microarray, fluorescence 635/667 (AID 1086); details: higher = more signal;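 further: score merges 667 nm fluorescence with signal-to-noise of each printed compound spot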
[10] = binders of probe aHhip on microarray, primary screen, stem cell growth factor project, biochemical, small-molecule microarray, fluorescence 635/667 (AID 1087); details: higher = more signal;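 further: score merges spot fluorescence at 667nm with spot signal to noise ratio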

Neurogenic locus notch homolog protein 2 (Homo sapiens), sequence (Q04721 whole entry, looked up, canonical isoform): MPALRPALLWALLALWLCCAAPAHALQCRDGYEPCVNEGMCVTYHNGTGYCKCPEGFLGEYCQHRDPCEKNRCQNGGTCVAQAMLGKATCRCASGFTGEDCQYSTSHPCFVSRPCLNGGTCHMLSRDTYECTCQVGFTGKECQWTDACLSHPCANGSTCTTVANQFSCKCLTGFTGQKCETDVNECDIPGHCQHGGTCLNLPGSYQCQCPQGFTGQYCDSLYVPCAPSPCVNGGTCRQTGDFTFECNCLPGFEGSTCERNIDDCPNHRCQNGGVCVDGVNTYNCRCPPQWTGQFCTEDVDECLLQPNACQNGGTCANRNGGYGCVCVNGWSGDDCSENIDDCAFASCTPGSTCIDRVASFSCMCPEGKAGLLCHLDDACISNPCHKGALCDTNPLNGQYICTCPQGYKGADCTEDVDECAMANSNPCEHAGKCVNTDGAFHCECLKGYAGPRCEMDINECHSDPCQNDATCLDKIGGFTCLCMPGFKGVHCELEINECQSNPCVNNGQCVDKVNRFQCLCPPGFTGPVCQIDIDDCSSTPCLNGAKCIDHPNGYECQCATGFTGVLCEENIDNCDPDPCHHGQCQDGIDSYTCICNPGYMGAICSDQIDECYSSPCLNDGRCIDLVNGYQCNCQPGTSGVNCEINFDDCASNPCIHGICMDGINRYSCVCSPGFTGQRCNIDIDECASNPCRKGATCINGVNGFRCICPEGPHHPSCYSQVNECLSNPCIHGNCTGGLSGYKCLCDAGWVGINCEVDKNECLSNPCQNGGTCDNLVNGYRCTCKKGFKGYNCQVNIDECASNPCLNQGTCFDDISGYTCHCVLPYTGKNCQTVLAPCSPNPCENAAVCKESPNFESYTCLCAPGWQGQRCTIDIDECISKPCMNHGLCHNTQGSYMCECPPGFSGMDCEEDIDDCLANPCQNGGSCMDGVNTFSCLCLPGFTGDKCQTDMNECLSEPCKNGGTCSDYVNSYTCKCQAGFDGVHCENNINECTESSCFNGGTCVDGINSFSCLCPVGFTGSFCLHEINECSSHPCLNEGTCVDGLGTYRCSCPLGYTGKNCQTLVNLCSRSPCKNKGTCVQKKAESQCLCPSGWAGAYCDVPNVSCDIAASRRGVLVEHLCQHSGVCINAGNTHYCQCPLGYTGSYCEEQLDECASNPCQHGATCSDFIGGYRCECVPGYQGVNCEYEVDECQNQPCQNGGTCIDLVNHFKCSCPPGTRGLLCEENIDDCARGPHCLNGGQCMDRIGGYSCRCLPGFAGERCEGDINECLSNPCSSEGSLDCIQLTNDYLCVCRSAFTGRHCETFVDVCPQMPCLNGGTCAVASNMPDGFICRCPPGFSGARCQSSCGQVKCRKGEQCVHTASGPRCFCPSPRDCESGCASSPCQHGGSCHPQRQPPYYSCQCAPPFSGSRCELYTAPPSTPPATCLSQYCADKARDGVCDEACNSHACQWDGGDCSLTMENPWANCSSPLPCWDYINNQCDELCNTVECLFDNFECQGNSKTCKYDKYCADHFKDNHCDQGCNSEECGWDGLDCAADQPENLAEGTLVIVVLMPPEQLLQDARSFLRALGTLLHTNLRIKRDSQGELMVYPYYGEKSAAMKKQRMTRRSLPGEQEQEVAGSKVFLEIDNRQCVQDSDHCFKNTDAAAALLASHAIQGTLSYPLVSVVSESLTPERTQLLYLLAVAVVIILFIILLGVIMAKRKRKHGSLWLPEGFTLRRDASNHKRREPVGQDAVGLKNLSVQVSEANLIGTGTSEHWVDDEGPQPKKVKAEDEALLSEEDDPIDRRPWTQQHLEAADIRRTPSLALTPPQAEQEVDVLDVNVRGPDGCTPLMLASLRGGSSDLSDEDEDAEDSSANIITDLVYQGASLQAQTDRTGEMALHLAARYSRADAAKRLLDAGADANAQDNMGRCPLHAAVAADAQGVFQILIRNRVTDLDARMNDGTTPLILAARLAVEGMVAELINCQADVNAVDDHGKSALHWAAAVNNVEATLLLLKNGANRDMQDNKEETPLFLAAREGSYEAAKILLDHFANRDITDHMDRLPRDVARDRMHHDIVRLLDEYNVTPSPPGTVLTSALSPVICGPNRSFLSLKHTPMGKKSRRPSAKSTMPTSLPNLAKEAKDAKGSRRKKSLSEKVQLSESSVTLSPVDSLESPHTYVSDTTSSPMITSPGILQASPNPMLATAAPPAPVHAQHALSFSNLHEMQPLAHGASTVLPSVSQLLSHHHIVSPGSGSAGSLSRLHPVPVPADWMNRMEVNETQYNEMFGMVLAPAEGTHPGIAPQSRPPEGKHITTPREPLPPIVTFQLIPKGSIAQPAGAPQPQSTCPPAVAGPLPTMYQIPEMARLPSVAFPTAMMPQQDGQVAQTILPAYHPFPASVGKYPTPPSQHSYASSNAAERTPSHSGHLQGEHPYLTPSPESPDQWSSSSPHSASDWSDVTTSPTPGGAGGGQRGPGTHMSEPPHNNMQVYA
Pro-neuregulin-1, membrane-bound isoform (Homo sapiens), sequence (Q02297 whole entry, looked up, the tested form may be a part, canonical isoform): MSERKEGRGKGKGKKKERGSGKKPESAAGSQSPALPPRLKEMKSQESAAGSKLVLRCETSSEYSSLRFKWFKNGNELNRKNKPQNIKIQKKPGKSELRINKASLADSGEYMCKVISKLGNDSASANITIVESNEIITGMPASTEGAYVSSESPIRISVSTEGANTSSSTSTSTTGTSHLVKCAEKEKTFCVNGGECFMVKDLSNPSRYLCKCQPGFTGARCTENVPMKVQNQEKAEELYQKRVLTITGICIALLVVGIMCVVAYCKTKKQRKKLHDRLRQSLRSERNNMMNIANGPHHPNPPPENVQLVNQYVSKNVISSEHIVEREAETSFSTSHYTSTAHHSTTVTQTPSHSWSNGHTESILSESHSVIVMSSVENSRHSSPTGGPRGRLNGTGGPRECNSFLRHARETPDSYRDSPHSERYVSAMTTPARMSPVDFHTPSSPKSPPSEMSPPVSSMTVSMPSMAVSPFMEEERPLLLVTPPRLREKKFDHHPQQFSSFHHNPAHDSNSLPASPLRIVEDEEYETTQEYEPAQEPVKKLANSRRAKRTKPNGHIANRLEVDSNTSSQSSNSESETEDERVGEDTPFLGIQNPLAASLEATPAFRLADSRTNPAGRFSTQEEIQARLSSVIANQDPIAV

SMILES	composite z-score [1]	composite z-score [2]	composite z-score [3]	composite z-score [4]	composite z-score [5]	composite z-score [6]	composite z-score [7]	z-score [8]	composite z-score [9]	composite z-score [10]
O=C(NCc1ccccc1)[C@]1(Cc2ccccc2)N=C(c2ccc(OCCCO)cc2)O[C@@H]1c1ccccc1	0.78	-0.136	-0.0499	0.885	1.46	1.31	0.93	-2.57 (inactive)	0.662	0.0024
O=C1O[C@@H](c2ccccc2)[C@@H](c2ccccc2)N2[C@@H](c3ccc(O)cc3)[C@]3(C(=O)Nc4ccc(C#CC5(O)CCCCCC5)cc43)[C@@H](C(=O)N3CCN(c4ncccn4)CC3)[C@H]12	-0.381	0.0262	0.0011	0.349	0.609	1.6	1.22	-0.0311 (inactive)	0.204	-0.0994
C=CCOC(=O)[C@H]1[C@@H]2C(=O)O[C@@H](c3ccccc3)[C@@H](c3ccccc3)N2[C@@H](c2ccc(OCCOC(=O)[C@H]3C[C@H]4C(=O)N[C@@H](CCCCN(C)C)C(=O)N4[C@H]3c3ccc(O)cc3)cc2)[C@]12C(=O)Nc1ccccc12	0.27	0.91	-0.033	0.445	0.349	-0.013	1.19	0.139 (inactive)	0.86	0.0524
[N-]=[N+]=NCc1ccccc1C[C@@]1(C(=O)NCCN2CCOCC2)N=C(c2ccc(OCCCO)cc2)O[C@@H]1c1ccccc1CN=[N+]=[N-]	-0.166	0.69	0.105	0.924	1.26	1.27	1.21	-2.25 (inactive)	1.59	0.0053
C=C[C@H](C)[C@H](OC(=O)Nc1ccc(SC)cc1)c1ccc(O)c2ccccc12	-0.0571	-0.0235	0.0243	-0.624	-0.718	0.583	1.05	2.77 (inactive)	-0.744	-0.268
CCOC(=O)C[C@H]1[C@H](OC(=O)Cc2ccc3c(c2)OCO3)[C@@H](NC(=O)c2ccccc2)c2cc(OCCCO)ccc2N1C(=O)c1ccccc1	-0.23	0.122	-0.0687	0.346	0.228	-0.109	0.895	-1.73 (inactive)	0.0452	-0.0237
COc1ccc([Si](C)(C)[C@H]2[C@H](CCO)O[C@@]3(C(=O)N(Cc4cccc(N5CCOC5=O)c4)c4ccccc43)[C@@H]2C)cc1	-0.167	-0.16	-0.034	0.674	0.849	0.843	0.783	-2.15 (inactive)	-0.292	0.0373
CC(C)c1ccc(NN2C(C(O)c3ccccn3)C=CC3C(=O)N(c4ccccc4)C(=O)C32)cc1 (stereo not given)	-0.311	0.205	0.235	1.17	1.64	1.64	1.42	3.43 (inactive)	1.49	0.347
C=C(/C(=C/C[C@@H](OC(=O)c1ccncc1)c1ccccc1OCCO)c1cnc2ccccc2c1)C(C)C	-0.108	0.707	0.0401	1.14	1.5	1.23	1.2	-3.75 (inactive)	-0.177	0.144
COC(=O)[C@@]1(Cc2ccc(F)cc2)[C@@H]2[C@@H](CC(=O)[C@H]2CC(=O)C(=O)N2CCCC2)CN1C(=O)c1ccccc1	0.664	-0.196	0.0255	0.56	1.71	1.85	1.12	2.38 (inactive)	1.61	-0.24
C=CCC(OC(C)=O)[C@@H]1[C@@H](N(Cc2cccc3ccccc23)C(=O)Cc2ccc(F)cc2)c2cc(OCCCO)ccc2N1C(=O)Cc1ccc(OC)cc1 (stereo not given in full)	-0.449	0.202	-0.116	0.493	-0.045	-0.418	-0.424	-1.05 (inactive)	0.0417	-0.191
CCCCC(CC)C(O)C1C=CC2C(=O)NC(=O)C2N1Nc1ccccn1 (stereo not given)	-0.252	-0.14	-0.0005	0.207	1.41	1.38	0.879	1.54 (inactive)	0.245	0.204
Cc1cc(C)c(C(O)C2C=CC3C(=O)N(c4ccccc4)C(=O)C3N2Nc2ccccc2)c(C)c1 (stereo not given)	0.175	0.668	0.216	1.08	1.56	1.99	1.22	0.423 (inactive)	1.25	-0.189
O=C1O[C@H](c2ccccc2)[C@H](c2ccccc2)N2[C@H]1[C@@H](C(=O)N1CCN(c3ncccn3)CC1)[C@]1(C(=O)Nc3ccc(C#CCCO)cc31)[C@H]2c1ccc(OCCO)cc1	0.0379	1.26	0.0229	1.26	1.53	0.826	0.995	0.0862 (inactive)	1.35	-0.0994
Cc1ccc(C(C)CC(O)C2C=CC3C(=O)N(Cc4ccccc4)C(=O)C3N2n2cnnc2)o1 (stereo not given)	1.67	0.46	0.522	0.703	1.29	0.907	1.44	0.386 (inactive)	2.16	0.488
COc1ccc([Si](C)(C)[C@@H]2[C@@H](CCO)O[C@]3(C(=O)N(Cc4ccccc4)c4ccc(N5CCCCC5=O)cc43)[C@H]2C)cc1	-0.389	0.942	0.0026	0.711	1.06	0.965	1.15	-4.38 (inactive)	0.566	-0.0645

SMILES	composite z-score [1]	composite z-score [2]	composite z-score [3]	composite z-score [4]	composite z-score [5]	composite z-score [6]	composite z-score [7]	z-score [8]	composite z-score [9]	composite z-score [10]
O=C1N(CCS(=O)(=O)c2ccccc2)Cc2ccccc2C[C@@]12COC(c1ccc(OCCCO)cc1)=N2	0.965	0.667	0.212	0.613	1.45	1.02	1.35	0.0674 (inactive)	1.58	-0.0459
CN(C)C(=O)[C@@]1(CCS(=O)(=O)c2ccccc2)N=C(c2ccc(OCCCO)cc2)O[C@H]1c1ccccc1CN=[N+]=[N-]	-0.323	0.124	0.226	0.972	1.33	1.63	1.27	-1.56 (inactive)	0.889	-0.236
C=CCN1C(=O)[C@@]2(O[C@@H](CCO)[C@H]([Si](C)(C)c3ccc(OC)cc3)[C@H]2C)c2cc(NC(=O)[C@H](C)O)ccc21	-0.0083	0.558	-0.0243	1.03	0.503	0.915	1.1	-0.737 (inactive)	0.005	-0.169
C=C(CCCC)/C(=C/C[C@@H](OC(=O)c1ccncc1)c1ccccc1OCCO)c1cc(C(=O)OC)ccc1OC	-0.256	0.815	-0.0628	0.173	0.791	1.17	1.2	0.488 (inactive)	-0.242	-0.0296
C=CCN1C(=O)[C@@]2(O[C@@H](CCn3cc([C@H](O)c4ccccc4)nn3)[C@H]([Si](C)(C)c3ccc(OC)cc3)[C@H]2C)c2cc(NC(=O)c3ccc(OC)cc3)ccc21	0.027	0.321	0.0084	0.0737	0.147	0.56	0.531	-1.36 (inactive)	0.101	0.185
C=C(COC)C(=O)CC[C@H](OC(=O)c1ccccc1-c1ccccc1C(=O)O)c1ccc(CO)o1	-0.326	-0.192	-0.128	0.738	-0.532	0.844	1.33	-0.362 (inactive)	-0.118	-0.0618
C[N+](C)(C)CCCCCCNC(=O)[C@H]1C[C@H]2C(=O)N3CCC[C@H]3C(=O)N2[C@H]1c1cccc(OCCO)c1	-0.238	2.05	0.0111	0.573	0.761	0.577	1.42	4.55 (inactive)	0.301	0.154
COCCOC(=O)N1C(=O)[C@@]2(c3ccccc31)[C@H](c1ccccc1OCCO)N1[C@H](c3ccccc3)[C@H](c3ccccc3)OC(=O)[C@H]1[C@@H]2C(=O)N1CCc2cc(OC)c(OC)cc2C1	0.184	0.124	0.071	0.336	0.403	0.982	1.25	-1.61 (inactive)	0.356	0.28
O=C1c2ccccc2[C@](Cc2ccccc2I)(C(=O)NC2CC2)[C@H](c2ccc(CO)cc2)N1Cc1ccccc1Cl	0.558	0.478	0.221	0.487	1.23	1.36	1.27	-2.71 (inactive)	0.496	-0.105
CCCC=C(CCC)[C@@H](NS(=O)(=O)CC)c1ccccc1	-0.14	-0.534	0.0583	0.576	1.15	0.808	1.09	1.33 (inactive)	0.725	-0.0645
C=CCC(OC(C)=O)[C@@H]1[C@@H](N(Cc2ccc(-c3cccc(C(F)(F)F)c3)o2)C(=O)c2cccc3ccccc23)c2cc(OCCCO)ccc2N1C(=O)c1ccc(-c2ccccc2)cc1 (stereo not given in full)	-0.188	0.0536	-0.12	-0.212	-0.628	0.0252	-0.908	-0.579 (inactive)	0.123	0.0749
CC(C)(C)OC(=O)CC[C@@]1(C(=O)N2CCCCC2)N=C(c2ccc(OCCCO)cc2)O[C@@H]1c1ccccc1N=[N+]=[N-]	0.358	0.805	0.147	1.03	1.66	1.89	1.41	-1.88 (inactive)	1.34	-0.0237
C=CCOC(=O)[C@@H]1[C@H]2C(=O)O[C@H](c3ccccc3)[C@H](c3ccccc3)N2[C@H](c2ccc(OCCOC(=O)[C@H]3C[C@H]4C(=O)N[C@@H](Cc5ccccc5)C(=O)N4[C@H]3c3cccc(OCCO)c3)cc2)[C@@]12C(=O)Nc1ccc(I)cc12	0.014	0.548	-0.0512	0.957	1.09	0.0935	1.31	2.41 (inactive)	0.56	-0.186
CCCC[C@H]1OB(O)C[C@H]2C1=C(COc1ccccc1)Cn1c(=O)n(-c3ccccc3)c(=O)n12	-0.211	0.556	-0.145	0.279	0.403	1.01	0.77	-0.971 (inactive)	0.415	-0.164
COc1cc(NN2C(C(O)c3ccc(I)cc3)C=CC3C(=O)N(C)C(=O)C32)cc(OC)c1OC (stereo not given)	0.495	-0.363	-0.0207	0.0488	1.52	1.96	1.14	0.777 (inactive)	-0.0647	-0.0237
